Methyltransferases – Primary Screen for Target Class Profiling of Small Molecule Inhibitors of Methyltransferases; purified enzyme, MTase-Glo SAH luminescence; stronger effect = lower value; calls only at 40 µM; hit rate 3.9% among 25,000; AID 1745853, 2022; call rule not given here
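Each enzyme was assayed with SAM and its substrate. SAH formation detected by MTase-Glo luminescence; single-point 40 uM screen[…].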
* = called active by the depositor; i = inactive; + = active, no number; ! = not confirmed by another sample. The sample as a whole holds a higher share of hits than the screen did. % is set by controls: 0 for no effect and ±100 for the full control effect.

SMILES	Methyltransferases
CCC(=O)N1CCOc2c(cc(-c3ccc(OC)c(OC)c3)cc2OC[C@H]2CCCN(C)C2)C1	+!
COc1ccccc1N1CCN(CCN(C(=O)c2ccc(F)cc2)c2ccccn2)CC1	i
CCCC1c2ccc(C)n2CCN1C(=O)Nc1ccc(Br)cc1F (stereo not drawn)	i
COc1cccc(CNC(=O)c2cc3n(n2)CC(C)(C(=O)NC2CCCC2)N(C)C3=O)c1OC (stereo not drawn)	i
CN(CCCN1C(=O)c2cc3occc3n2CC1(C)C(=O)NC1CCCCC1)C1CCCCC1 (stereo not drawn)	i
COc1ccc(-c2cnc3ccc(NCc4ccc(S(N)(=O)=O)cc4)nn23)cc1OC	+
COc1ccc(-n2c(=O)[nH]c3cccnc32)cc1OC	i
O=C(c1ccc(Cl)c([N+](=O)[O-])c1)N1CCN(c2ccccc2F)CC1	i
CC1(C(=O)NC2CCCCC2)Cc2ccccc2C(=O)N1C1CCCCCC1 (stereo not drawn)	i
CCc1ccc(CN2C(=O)c3nc4ccccc4n3CC2(C)C(=O)NCc2ccccc2)cc1 (stereo not drawn)	i
O=C([C@@H]1CCCN(c2ccc3[nH]c(C4(n5cc(Cl)cn5)CC4)nc3n2)C1)N1CCCC1	+
CCCCN1C(=O)c2cc(C(=O)N3CCN(c4ccccn4)CC3)nn2CC1(C)C(=O)NC1CCCC1 (stereo not drawn)	i
O=C(Nc1ccc(Oc2ccnc3[nH]ccc23)c(F)c1)c1cccn(-c2ccc(F)cc2)c1=O	i
NC(N)=NC(=O)c1cnn(-c2cccc3ncccc23)c1C1CC1	+
CCCN1C(=O)c2cc(C(=O)NCCN(C)C)nn2CC1(C)C(=O)NC1CCCC1 (stereo not drawn)	i
O=C(NC1CCCN(c2cc(N3CCCC3)ncn2)C1)c1ccco1 (stereo not drawn)	i
COc1cc(C(=O)NC2CCN(C)CC2)ccc1Nc1ncc2c(n1)N(C1CCCC1)CC(F)(F)C(=O)N2C	+
CSc1cccc(N2C(=O)CSc3c(c4ccccc4n3C)C2C(=O)NCc2ccc(F)cc2)c1 (stereo not drawn)	i
Cn1c(=O)n(C)c2cc(S(=O)(=O)N3CCc4ccccc4C3)ccc21	i
COc1ccc(Cn2c(=O)c3ccccc3n3c(-c4ccc(OC)cc4O)nnc23)cc1	i
CCCn1c(=O)c2ccccc2n2c(SCC(=O)NCc3cccc(OC)c3)nnc12	i
C=C1C(O[C@@H]2O[C@H](CO)[C@@H](O)[C@H](O)[C@@H]2O)CC2C(C)(C)C(O)CCC2(C)C1CC/C(C)=C\CO (stereo partly drawn)	+
C[C@](N)(Cc1ccc(O)cc1)C(=O)O	i
CCc1cccc(C)c1NS(=O)(=O)c1ccc2c(c1)n(C)c(=O)n2C	i
CCn1c(=O)c(-c2ccc(-c3cncs3)cc2Cl)cc2cnc(Nc3ccc(N4CCN(C)CC4)cc3)nc21	i
SMILES	Methyltransferases
CCCCCOc1ccc2c(-c3ccccc3)cc(=O)oc2c1	i
COc1ccccc1CNC(=O)c1ccc2c(=O)n(-c3ccc(F)cc3)c3nnc(C)n3c2c1	i
CC1CCCC(NC(=O)C2(C)Cn3c(cc4occc43)C(=O)N2Cc2ccccc2F)C1C (stereo not drawn)	i
CCCn1c(=O)c2cc(F)ccc2n2c(SCC(=O)Nc3ccccc3Cl)nnc12	i
Cc1cc2c(C(C)C)c(O)c(O)c(C=O)c2c(O)c1-c1c(C)cc2c(C(C)C)c(O)c(O)c(C=O)c2c1O	+
CCOC(=O)c1cc2n(n1)CC(C)(C(=O)NC1CCCC1)N(Cc1ccc(OC(C)C)cc1)C2=O (stereo not drawn)	i
Cc1ccc(CCNC(=O)Cn2c(=O)oc3cc(S(=O)(=O)NC4CCCC4)ccc32)cc1	i
COc1cc2c(cc1NS(=O)(=O)c1ccc3c(c1)n(C)c(=O)n3C)n(C)c(=O)n2C	i
COc1cccc(CN2C(=O)c3cc4ccccc4n3CC2(C)C(=O)NCCC(C)C)c1OC (stereo not drawn)	i
CSc1cccc(NS(=O)(=O)c2ccc3[nH]c4c(c3c2)CCCC4)c1	i
C[C@H]1[C@H](C)CC[C@]2(C(=O)O)CC[C@]3(C)C(=CC[C@@H]4[C@@]5(C)C[C@@H](O)[C@H](O)[C@@](C)(CO)[C@@H]5CC[C@]43C)[C@H]12	i
CCCn1c(=O)c2ccc(C(=O)NCC(C)C)cc2n2c(=O)n(Cc3ccc(F)cc3Cl)nc12	i
Cc1ccc(CNC(=O)c2cc3n(n2)CC(C)(C(=O)NCCC(C)C)N(C)C3=O)cc1 (stereo not drawn)	i
CCCNC(=O)CCc1ccnc(N2CCCC2)c1	i
CCNc1nc(Nc2cc(F)c(C(=O)N3CCOCC3)cc2OC)ncc1C(F)(F)F	+
CCN(CC)CCN(Cc1ccc(-c2ccc(C(F)(F)F)cc2)cc1)C(=O)Cn1c(SCc2ccc(F)cc2)nc(=O)c2c1CCC2	+
CC(Cc1ccco1)NC(=O)c1cc2n(n1)CCCN(Cc1ccccc1)C2=O (stereo not drawn)	i
CCCn1c(=O)c2ccccc2n2c(=O)n(Cc3c(F)cccc3Cl)nc12	i
COc1ccc(-c2cc3n(n2)CC(C)(C(=O)NC2CCCCCC2)N(Cc2ccccc2)C3=O)cc1 (stereo not drawn)	i
Cn1c(=O)n(C)c2cc(S(=O)(=O)N3CCN(Cc4ccc5c(c4)OCO5)CC3)ccc21	i

Screens from PubChem.
